Source: the supplement of paper PMC9694430
Structures can show the parent of a compound that is named as a salt.

The compounds below were run on LOC_OS03G50810-cb003 (assay: thermal shift delta Tm vs DMSO control; higher = stronger stabilization (binding)). Settings: 12.5 µM; protein concentration 2 µM.
How it was run: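 Heating from 25°C to 95°C at 0.05°C/s, fluorescence was recorded for 19.5 μl wells of 2 μM E. coli-expressed, purified rice kinase domain in 100 mM potassium phosphate pH 7.5, 150 mM NaCl, 10% glycerol and 5 × SYPRO Orange with compound in DMSO. Boltzmann fits gave melting temperatures for this differential scanning fluorimetry assay. The shift reported is the mean of three replicates against the DMSO-only protein.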
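Further: purified Escherichia coli-expressed rice kinase domain construct.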

Row | SMILES | thermal shift delta Tm
1 | CC(C)(C)c1cnc(CSc2cnc(NC(=O)C3CCNCC3)s2)o1 | 0.57 °C
2 | CN(C)C/C=C/C(=O)Nc1cc2c(Nc3ccc(F)c(Cl)c3)ncnc2cc1O[C@H]1CCOC1 [Afatinib (BIBW2992) Dimaleate] | 1.38 °C
3 | O=C1c2c(O)cc(O)cc2OC(c2ccc(O)c(O)c2)C1O (centres undefined) [Taxifolin (Dihydroquercetin)] | 0.08 °C
4 | CCN(CC)CCNC(=O)c1c(C)[nH]c(/C=C2\C(=O)Nc3ccc(F)cc32)c1C [Sunitinib Malate] | 6.79 °C
5 | COc1cc(Nc2ncc(F)c(Nc3ccc4c(n3)N(COP(=O)(O)O)C(=O)C(C)(C)O4)n2)cc(OC)c1OC [Fostamatinib (R788)] | 3.97 °C
6 | CC(C)(C)c1nc(-c2ccc(NC(=O)Nc3cccc(C(F)(F)F)c3)c3ccccc23)c2c(N)nccn12 [kira6] | 4.91 °C
7 | CNC(=O)c1cc(Oc2ccc(NC(=O)Nc3ccc(Cl)c(C(F)(F)F)c3)cc2)ccn1 [Sorafenib Tosylate] | 1.06 °C
8 | CC(=O)Nc1nc(C)c(-c2ccc(Cl)c(S(=O)(=O)NCCO)c2)s1 | 0.75 °C
9 | CCc1nc(-c2cccc(C)c2)c(-c2ccnc(NC(=O)c3ccccc3)c2)s1 | 0.03 °C
10 | C[C@@]1(C(=O)Nc2ccc(F)nc2)CCCN1c1nc(Nc2cc(C3CC3)n[nH]2)c2cccn2n1 | 1.17 °C
11 | COc1ccc(Cl)cc1NC(=O)Nc1cc(C)nc2ccccc12 | 0.32 °C
12 | C=CC(=O)Nc1cccc(Nc2nc(Nc3ccc(OCCOC)cc3)ncc2F)c1 | 3.81 °C
13 | CC(C)c1c2cc(-c3ccnc(NC4CCC(NC5CCOCC5)CC4)n3)ccc2nn1C (centres undefined) | 1.01 °C
14 | C[C@H]1CNC(=O)c2cnn3ccc(nc23)N[C@H](C)c2cc(F)ccc2O1 | 2.52 °C
15 | Cn1cc(-c2ccc3c(c2)CCN3C(=O)Cc2cccc(C(F)(F)F)c2)c2c(N)ncnc21 | 0.95 °C
16 | Cn1c(=O)c(F)c(Nc2ccc(I)cc2F)c2c(=O)n(C[C@@H](O)CO)cnc21 | 0.78 °C
17 | CNC(=O)c1cccc(-c2ccc3c(N4CCOC[C@@H]4C)nc(N4CCOC[C@@H]4C)nc3n2)c1 [Vistusertib (AZD2014)] | 0.06 °C

Row | SMILES | thermal shift delta Tm
18 | Cc1nc(Nc2cnn(C3CCNCC3)c2)nc2c1N(C)C(=O)c1cc3ccccc3cc1N2C | 0.96 °C
19 | COc1cc2/c(=N/c3ccc(Br)cc3F)nc[nH]c2cc1OCC1CCN(C)CC1 [Vandetanib (ZD6474)] | 2.26 °C
20 | CCn1c(C(=O)N(C2CC2)C2CC2)cc2c3c(ncn3C)c(Nc3cc(C)n(C)n3)nc21 | 1.38 °C
21 | OCCn1cc(-c2cnc3nnn(Cc4ccc5ncccc5c4)c3n2)cn1 | 0.22 °C
22 | N#CC[C@H](C1CCCC1)n1cc(-c2ncnc3[nH]ccc23)cn1 | 0.46 °C
23 | CCn1nc(C2CCN(C(=O)CCO)CC2)nc1-c1cnc(N)c(-c2nnc(C(C)(C)C)o2)n1 | 0.89 °C
24 | CC(C)(C)c1cc(NC(=O)Nc2ccc(Oc3ccnc4[nH]c(=O)cnc34)cc2F)n(-c2ccccc2)n1 | 2.66 °C
25 | CO[C@H]1CC[C@H](N2C(=O)CNc3ncc(-c4ccc(C(C)(C)O)nc4)nc32)CC1 | 0.18 °C
26 | CC[C@@H]1C(=O)N(C)c2cnc(Nc3ccc(C(=O)N[C@H]4CC[C@H](N5CCN(CC6CC6)CC5)CC4)cc3OC)nc2N1C(C)C [Volasertib (BI 6727)] | 0.54 °C
27 | COc1ccc2c(c1)[C@]1(C[C@H]1c1ccc3c(/C=C/c4ccc(CN5C[C@@H](C)O[C@@H](C)C5)cc4)n[nH]c3c1)C(=O)N2 | 4.68 °C
28 | O=C(Nc1nc2cccc(-c3ccc(CN4CCS(=O)(=O)CC4)cc3)n2n1)C1CC1 [Filgotinib (GLPG0634)] | 0.86 °C
29 | CCn1c(-c2nonc2N)nc2c(C#CC(C)(C)O)ncc(OC[C@H]3CCCNC3)c21 | 0.05 °C
30 | Cc1cnc(Nc2ccc(OCCN3CCCC3)cc2)nc1Nc1cccc(S(=O)(=O)NC(C)(C)C)c1 | 3.13 °C
31 | Cc1cc(Nc2cc(N3CCN(C)CC3)nc(/C=C/c3ccccc3)n2)n[nH]1 [ENMD-2076 L-(+)-Tartaric acid] | 7.35 °C
32 | CC#CC(=O)N1CC[C@@H](n2c(=O)n(-c3ccc(Oc4ccccc4)cc3)c3c(N)ncnc32)C1 [ONO-4059 (GS-4059) hydrochloride] | 0.3 °C
33 | CCN1CCN(Cc2ccc(Nc3ncc(F)c(-c4cc(F)c5nc(C)n(C(C)C)c5c4)n3)nc2)CC1 | 2.97 °C
34 | CN(C)C[C@@H]1CCn2cc(c3ccccc32)C2=C(C(=O)NC2=O)c2cn(c3ccccc23)CCO1 | 1.85 °C
